# Bioassay records deposited in PubChem by National Center for Advancing Translational Sciences (NCATS).
# Shown are actives, neighbours in structure and some others; about 1.1% of the full set was active somewhere.
# AmpC detergent – blocks E. coli AmpC beta-lactamase in detergent assay. P00811. AmpC hydrolysis of nitrocefin, absorbance 480 nm, 0.01% Triton. Potency, µM (doses to about 114 µM), usual class: inhibitors. 370,000 compounds, 0.041% hits. AID 485294; further: nearly all actives have a fitted effect of over 25% in size
# Target sequence (P00811 whole entry, looked up): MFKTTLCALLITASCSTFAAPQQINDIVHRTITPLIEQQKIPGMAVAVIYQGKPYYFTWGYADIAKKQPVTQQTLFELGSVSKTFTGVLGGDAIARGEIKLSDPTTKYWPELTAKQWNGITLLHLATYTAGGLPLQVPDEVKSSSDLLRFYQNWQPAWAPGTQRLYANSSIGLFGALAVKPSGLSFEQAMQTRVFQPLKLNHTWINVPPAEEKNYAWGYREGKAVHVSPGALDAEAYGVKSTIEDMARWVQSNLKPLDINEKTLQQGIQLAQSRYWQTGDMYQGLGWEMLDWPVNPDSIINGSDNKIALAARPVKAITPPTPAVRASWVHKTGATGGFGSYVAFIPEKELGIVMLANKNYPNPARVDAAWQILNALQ
#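 AmpC (5.3 nM in the dispensed reagent) in 20 mM phosphate pH 7.0 with 0.01% (detergent screen) or 0.0001% Triton X-100 was preincubated with compounds for 15 min at room temperature. Nitrocefin was then added from an 800 uM solution, and hydrolysis was followed at 480 nm.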
# AmpC inh no detg – AmpC beta-lactamase inhibition without detergent; AmpC nitrocefin hydrolysis, absorbance 480 nm, 0.0001% Triton; Potency, µM (doses to about 57.1 µM), usual class: inhibitors; 330,000 compounds, 0.52% hits; P00811; further: nearly all actives have a fitted effect of over 20% in size
#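 20 mM phosphate pH 7.0 + 0.01% (detergent screen) or 0.0001% Triton X-100; 5.3 nM AmpC reagent; cpd preinc 15 min RT; nitrocefin (800 uM stock) to start; A480 q20 s × 4 min; Activity was normalised to no-enzyme and no-compound control wells.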
# FBPA Giardia inh – blocks Giardia fructose-bisphosphate aldolase activity; A8B2U2; purified Giardia FBPA; Potency, µM (series often up to 59.6 µM), actives largely listed as inhibitors; 290,000 compounds, 0.71% hits; further: nearly all actives have a fitted effect of over 55% in size
# Target sequence (A8B2U2 whole entry, looked up): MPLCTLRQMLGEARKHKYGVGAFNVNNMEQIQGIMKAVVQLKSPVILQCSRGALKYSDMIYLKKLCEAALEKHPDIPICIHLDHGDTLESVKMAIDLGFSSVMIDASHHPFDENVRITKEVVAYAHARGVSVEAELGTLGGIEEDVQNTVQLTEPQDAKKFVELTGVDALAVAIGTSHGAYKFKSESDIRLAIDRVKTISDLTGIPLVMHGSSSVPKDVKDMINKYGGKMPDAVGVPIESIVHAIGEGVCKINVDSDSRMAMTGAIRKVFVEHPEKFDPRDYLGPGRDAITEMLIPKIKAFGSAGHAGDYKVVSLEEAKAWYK
#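 Giardia FBPA (40 nM reagent) was preincubated 10 min at RT with compound (up to 57.5 uM final), then substrate plus GAPDH/TPI/NAD/arsenate coupling system with diaphorase/resazurin was added; resorufin fluorescence (525/598 nm) was read after 20 min.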
# AMA1 RON2 block – inhibitors of Plasmodium falciparum AMA1-RON2 interaction. AlphaScreen AMA1-biotinylated RON2 peptide binding. Potency, µM (titrated, usually from 58.2 µM), most hits filed as inhibitors. 360,000 compounds, 0.2% hits; further: nearly all actives have a fitted effect of over 45% in size
#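 AMA1 (3D7) with his tag at 25 nM final met compounds first, then biotinylated RON2 peptide at 25 nM; detection used donor plus acceptor beads, 10 µg/mL apiece, read by AlphaScreen after 30 min at room temperature.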
# Hits are given with their value; . = inactive; ? = inconclusive; / = no result shown; ! = a repeat was not active; [ ] = dose if it differs, or a comment. The call rests on the fitted dose curve; in most records, active means well fitted curve in the direction sought with a large enough effect; inconclusive means small, poorly fitted or top-dose-only effect, or another doubt; inactive means no such curve, though single readings can be large; an effect the other way counts as inactive or inconclusive.
SMILES,AmpC detergent,AmpC inh no detg,FBPA Giardia inh,AMA1 RON2 block
Cc1[nH]c2ccccc2c1C(C#N)(C#N)C1C(=O)c2ccccc2C1=O,.,14.1µM,9.98µM,.
CCc1ccc(S(=O)(=O)NCc2ccc(C(=O)NCCN(Cc3ccccc3)C(C)C)cc2)cc1,/,/,/,.
CCOc1ccc(CNC(=O)CN2C(=O)CSc3ccc(S(=O)(=O)N4CCOCC4)cc32)cc1,/,/,/,.
COC(=O)c1cccc(Cn2c(Cl)c(/C=N/Nc3ccccc3C)sc2=O)c1,.,31.6µM,.,?
Clc1ccc(C2=NNC(=NCc3ccccc3)SC2)cc1,.,.,.,.
C=CCc1ccc(OCCOCCN(C)C)c(OC)c1,.,.,?,.
Cc1ccccc1OCC(=O)Nc1ccc(-c2nc3cc(Cl)cc(Cl)c3o2)cc1,.,/,/,/
CN1/C(=N\O)c2cccc3cccc1c23,.,.,8.91µM,.
COc1ccccc1NC(=S)N1CCCCCC1,.,.,.,.
CC1(C)S[C@@H]2[C@H](NC(=O)COc3ccccc3)C(=O)N2C1C(=O)OCc1cc2ccccc2n1S(=O)(=O)c1ccccc1 (some centres undefined),?,8.91µM,.,/
O=[N+]([O-])/C=C/c1cn(Cc2ccc(F)cc2)c2ccccc12,?,17.8µM,.,.
CCN1CCN(CCCNC(=O)c2ccc3c(c2)NC(=O)c2ccccc2S3)CC1,.,3.98µM,.,.
Cc1ccc(OCC(=O)Nc2ccc(S(=O)(=O)Nc3ccccn3)cc2)cc1C,.,.,.,.
NC(=O)C1CCN(CC(=O)c2c[nH]c3ccc(F)cc23)CC1,.,0.141µM,.,.
CCCCCCN1CCN(c2ccc(Cl)cc2)CC1,?,.,?,35.5µM
Cc1cc(=O)oc2cc(O)c(O)cc12,/,/,.,/
O=C(Cn1c(=O)sc2ccccc21)NCc1ccccn1,?,44.7µM,.,.
C=C[C@@H](C1=CC(=O)C(OC)=C(OC)C1=O)c1ccccc1,/,/,22.3µM,/
COC(=O)c1ccc2c(=O)n(CCCCCC(=O)N3CCN(c4cc(C)ccc4C)CC3)c(=O)[nH]c2c1,.,/,/,/
O/C(=C\c1nc2ccccc2nc1/C=C(\O)c1ccccc1)c1ccccc1,.,.,3.15µM,.
OCCNC(=S)NCCc1ccccc1,.,.,.,.
COc1ccc(Oc2c(C(F)(F)F)oc3c(CN4CCCC(C)C4)c(O)ccc3c2=O)cc1 (centres undefined),.,/,/,/
CCN(CC)c1ccc(N)cc1,.,.,/,11.2µM
O=C(CC1S/C(=N/N=C/c2ccco2)NC1=O)Nc1ccccc1 (centres undefined),.,.,.,.
Nc1nc(-c2ccccc2)c(N=Nc2ccccc2Cl)s1,?,.,.,14.1µM
SMILES,AmpC detergent,AmpC inh no detg,FBPA Giardia inh,AMA1 RON2 block
Cc1ccc2nc(/C(C#N)=C\c3ccc(Oc4ccc([N+](=O)[O-])cn4)cc3)[nH]c2c1,.,28.2µM,.,.
CCN(CC)c1ccc(/C=C2\C(=O)N(c3nnc(C)c(=O)[nH]3)N=C2C)cc1,.,.,?,14.1µM
O=C(CC1S/C(=N/N=C/c2c[nH]c3ccc(OCc4ccccc4)cc23)NC1=O)Nc1ccccc1 (centres undefined),?,5.01µM,.,.[2.32 µM]
CCOc1ccc(S(=O)(=O)c2cc3cccc(OCC)c3oc2=O)cc1,.,/,/,/
CCc1nc2c(OCc3ccccc3)cccn2c1N(C)C(=O)C(C)C,/,/,/,.
O=c1cc[nH]c(=S)[nH]1,/,/,15.8µM,/
Oc1ccc2ccccc2c1C=Nc1ccccc1Br,.,.,.,.
COc1ccc2oc(C(=O)N3CCN(S(=O)(=O)c4c(C)c(C)cc(C)c4C)CC3)c(C)c2c1,/,/,/,.
COCCNC(=S)Nc1ccc2nc(N3CCCC3)cc(C)c2c1,.,10µM,.,.
Cc1onc(-c2c(Cl)cccc2Cl)c1C(=O)N[C@@H]1C(=O)N2[C@@H]1SC(C)(C)[C@@H]2C(=O)O,0.0447µM,0.1µM!,.,.
Cc1ccc(CNc2nc3cc(-c4ccccc4)sc3c(=O)n2C)c(C)c1,/,/,/,.
C/C(=N\NC(=O)c1c(Cl)c(C)nn1C)c1ccc(NC(=O)C2CCC2)cc1,.,.,/,.
O=C(CC1S/C(=N/N=C/c2c[nH]c3ccccc23)NC1=O)Nc1ccccc1 (centres undefined),.,25.1µM,.,.
Cn1c(/C(C#N)=C/c2ccc(-c3ccc(S(N)(=O)=O)cc3)o2)nc2ccccc21,.,20µM,.,.
Cc1[nH][nH]c(=O)c1C(c1ccc(-c2ccc(C(=O)O)cc2)o1)c1c(C)[nH][nH]c1=O,.,.,5.61µM,.
O=C(CN1C(=O)c2ccccc2C1=O)NCc1ccccn1,?,.,.,.
COC(/C(=N/O)c1ccc(Cl)cc1)c1ccccc1 (centres undefined),.,.,.,.
O=C(c1ccco1)N1CCN(Cc2cc(=O)c(OCc3ccc([N+](=O)[O-])cc3)co2)CC1,?,.,/,.
O=C(Nc1ccccc1)Nc1sccc1-c1nc2ccccc2s1,.,14.1µM,.,.
Nc1ccc(N(CCO)CCO)cc1,.,.,5µM,.
CCNC(=S)NNC(=O)c1ccccn1,?,.,?,.
C=CC(=O)Nc1cccc(N(C)c2ccnc(Nc3ccc(N4CCN(C)CC4)cc3)n2)c1,/,/,/,22.4µM
CC1CCCC(C)N1c1nnc(NC(=O)Cn2c(=O)oc3ccccc32)s1 (centres undefined),.,10µM,.,.
CCOC(=O)Cn1c(=O)oc2cc(S(=O)(=O)N3CCN(c4ccc(Cl)cc4)CC3)ccc21,.,/,/,/
CCOC(=O)c1csc(N)n1,.,.,.,.
SMILES,AmpC detergent,AmpC inh no detg,FBPA Giardia inh,AMA1 RON2 block
Cc1ccc(NC(=O)CSc2nc(N)c3cc4c(nc3n2)CCCC4)cc1,.,14.1µM,.,.
Nc1nc(SCC(=O)Nc2ccccc2)nc2nc3c(cc12)CCCC3,.,15.8µM,.,.
Cc1cccc(NC(=O)C(NS(=O)(=O)c2ccc3c(c2)CCC(=O)N3)c2ccccc2)n1 (centres undefined),.,25.1µM,.,.
CNC(=O)CN1C(=O)c2cccc3cccc1c23,.,.,.,.
CC(C)(C)C(=O)Nc1nc2c(s1)COc1ccccc1-2,?,0.708µM,.,.
COC(=O)[C@@H](NC(=O)O[C@@H]1C(=O)c2ccc(OC)cc2O[C@H]1c1ccc2c(c1)OCO2)C(C)C,/,/,.,/
COc1ccc(NC(=O)CSc2nc(N)c3cc4c(nc3n2)CCCC4)c(OC)c1,.,.,.,.
COc1ccc2nc(/C(C#N)=C\c3ccc(Oc4ccc([N+](=O)[O-])cn4)cc3)[nH]c2c1,.,?,.,.
Cc1cccc(C)c1NC(=O)C(NS(=O)(=O)c1ccc2c(c1)CCC(=O)N2)c1ccccc1 (centres undefined),.,/,/,/
COc1ccc(-c2nc3c(c4c2C[C@H](c2ccccc2)OC4)CN(C(=O)NCCc2c[nH]c4ccccc24)CC3)c(C)c1,/,/,.[12.9 µM],/
Cn1c(=O)[nH]c(=O)c2c1nc1n(CCO)c(-c3ccccc3)cn21,.,/,/,/
COc1ccc2c(c1)-c1c(ssc1=S)C(C)(C)N2,?,.,.,29.9µM
